Test results: PubChem BioAssay
The list shows a part of the results. Values without a mark were called inactive. Activity calls are given as the source filed them.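 The calls were made as follows, unless noted: active = inhibition above a set limit taken from the earlier primary screen (cut at about 63% in these data); inactive = the rest.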

Molecular target: Neuropeptide Y receptor type 1 (Homo sapiens) (UniProt P25929)
Experiment: NPY-Y1 potentiators or agonists, counter-screen for NPY-Y2 potentiator project, cell-based, fluorescence (AID 1651; in the data active = activation above about 45%;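 also: cells stimulated with submaximal NPY then isoproterenol with phosphodiesterase inhibitor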)
Conditions: Y1 HEK293-CNG cells, membrane potential fluorescence; at 3.6 µM; stronger effect = higher value

Neuropeptide Y receptor type 1 (Homo sapiens), sequence (P25929 whole entry, looked up): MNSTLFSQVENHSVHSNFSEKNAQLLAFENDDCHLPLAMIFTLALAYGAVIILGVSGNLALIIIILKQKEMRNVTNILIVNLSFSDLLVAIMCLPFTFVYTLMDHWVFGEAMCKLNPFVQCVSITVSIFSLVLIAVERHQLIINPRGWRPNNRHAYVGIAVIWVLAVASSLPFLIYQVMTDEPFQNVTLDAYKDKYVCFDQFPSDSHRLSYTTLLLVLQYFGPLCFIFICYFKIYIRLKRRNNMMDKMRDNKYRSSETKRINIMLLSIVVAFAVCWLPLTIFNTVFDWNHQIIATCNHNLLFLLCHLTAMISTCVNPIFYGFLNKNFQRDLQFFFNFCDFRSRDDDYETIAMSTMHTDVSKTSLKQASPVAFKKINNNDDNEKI

SMILES | activation
CN(C)c1ccc(CNC2C3CC4CC(C3)CC2C4)cc1 (centres undefined) | -7.77%
O=C(NCc1ccccc1)c1ccc(S(=O)(=O)Nc2cccc(C(F)(F)F)c2)cc1 | 17%
CN(Cc1ccccc1)C(=O)CCNC(=O)Cn1cnc2ccccc2c1=O | 33.4%
O=C1NC(c2ccc(-c3ccccc3[N+](=O)[O-])o2)C(C(=O)c2ccc(Cl)cc2)C(O)(C(F)(F)F)N1 (centres undefined) | 38.7%
N/C(=N\S(=O)(=O)c1cc(C(F)(F)F)cc(C(F)(F)F)c1)c1cccs1 | 29.6%
CC(=O)c1ccc2c(c1)OCCOCCOc1ccc(C(C)=O)cc1OCCOCCO2 | 25.9%
CC(Nc1ccccc1)c1cccnc1 (centres undefined) | -7.91%
COc1ccc2nc(NC(=O)NC3CCCCC3)sc2c1 | 66.1% (active)
Cc1ccc(CCNC(=O)C2CCN(S(=O)(=O)N3CCCC3)CC2)cc1 | -6.28%
COc1cc(NC(=O)c2ccccc2NS(=O)(=O)c2ccc(Cl)s2)cc(OC)c1 | -30.1%
O=C(Nc1sc2c(c1-c1nc3ccccc3[nH]1)CCCC2)C1CC1 | 30.4%

Molecular target: Neuropeptide Y receptor type 1 (Homo sapiens) (UniProt P25929)
Experiment: NPY-Y1 direct agonists, selectivity assay for NPY-Y2 potentiator project, cell-based, fluorescence (AID 1702;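 active = activation above the mean of DMSO-only control wells plus 3 SD, cut at about 18% in these data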;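 also: cells stimulated with 1 µM isoproterenol plus the PDE inhibitor Ro 20-1724; 0% = isoproterenol with DMSO and no NPY and 100% = 40 nM NPY; Y1 agonists lower the membrane potential dye signal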)
Conditions: HEK293 Y1-CNGC, membrane potential fluorescence, agonism; at 3.6 µM; stronger effect = higher value

SMILES | activation
CN(C)c1ccc(CNC2C3CC4CC(C3)CC2C4)cc1 (centres undefined) | -11.2%
O=C(NCc1ccccc1)c1ccc(S(=O)(=O)Nc2cccc(C(F)(F)F)c2)cc1 | 12%
CN(Cc1ccccc1)C(=O)CCNC(=O)Cn1cnc2ccccc2c1=O | 11.4%
O=C1NC(c2ccc(-c3ccccc3[N+](=O)[O-])o2)C(C(=O)c2ccc(Cl)cc2)C(O)(C(F)(F)F)N1 (centres undefined) | 30.5% (active)
N/C(=N\S(=O)(=O)c1cc(C(F)(F)F)cc(C(F)(F)F)c1)c1cccs1 | 15.7%
CC(=O)c1ccc2c(c1)OCCOCCOc1ccc(C(C)=O)cc1OCCOCCO2 | 36.5% (active)
CC(Nc1ccccc1)c1cccnc1 (centres undefined) | -5.76%
COc1ccc2nc(NC(=O)NC3CCCCC3)sc2c1 | 72.5% (active)
Cc1ccc(CCNC(=O)C2CCN(S(=O)(=O)N3CCCC3)CC2)cc1 | -10.2%
COc1cc(NC(=O)c2ccccc2NS(=O)(=O)c2ccc(Cl)s2)cc(OC)c1 | -29%
O=C(Nc1sc2c(c1-c1nc3ccccc3[nH]1)CCCC2)C1CC1 | 27.3% (active)

Test system: not listed separately
Experiment: CNGC cAMP sensor activity inhibitors, counter-screen for NPY-Y2 potentiator project, cell-based, HEK293-CNG parental, membrane potential fluorescence (AID 1703;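 active = inhibition above the control-well mean plus 3 SD of those wells, cut at about 22% in these data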;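 also: 0% = DMSO with isoproterenol and 100% = DMSO without isoproterenol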)
Conditions: isoproterenol cAMP, at 3.6 µM, stronger effect = higher value

SMILES | inhibition
CN(C)c1ccc(CNC2C3CC4CC(C3)CC2C4)cc1 (centres undefined) | 5.13%
O=C(NCc1ccccc1)c1ccc(S(=O)(=O)Nc2cccc(C(F)(F)F)c2)cc1 | 16.6%
CN(Cc1ccccc1)C(=O)CCNC(=O)Cn1cnc2ccccc2c1=O | 11.2%
O=C1NC(c2ccc(-c3ccccc3[N+](=O)[O-])o2)C(C(=O)c2ccc(Cl)cc2)C(O)(C(F)(F)F)N1 (centres undefined) | 31.2% (active)
N/C(=N\S(=O)(=O)c1cc(C(F)(F)F)cc(C(F)(F)F)c1)c1cccs1 | 25.6% (active)
CC(=O)c1ccc2c(c1)OCCOCCOc1ccc(C(C)=O)cc1OCCOCCO2 | 22.4% (active)
CC(Nc1ccccc1)c1cccnc1 (centres undefined) | 2.7%
COc1ccc2nc(NC(=O)NC3CCCCC3)sc2c1 | 56.1% (active)
Cc1ccc(CCNC(=O)C2CCN(S(=O)(=O)N3CCCC3)CC2)cc1 | -4.94%
COc1cc(NC(=O)c2ccccc2NS(=O)(=O)c2ccc(Cl)s2)cc(OC)c1 | -9.95%
O=C(Nc1sc2c(c1-c1nc3ccccc3[nH]1)CCCC2)C1CC1 | 19.9%

Molecular target: Neuropeptide Y receptor type 2 (Homo sapiens) (UniProt P49146)
Experiment: NPY-Y2 direct agonists, counter-screen for NPY-Y2 potentiator project, cell-based, fluorescence (AID 1710;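 active = activation above the mean of solvent-only control wells plus 3 SD, cut at about 10% in these data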;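 also: cells stimulated by isoproterenol with no NPY added so direct agonism is tested; 0% = DMSO with isoproterenol alone and 100% = NPY at EC100 plus isoproterenol; agonism lowers probe fluorescence through less cAMP and CNG channel opening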)
Conditions: HEK293 Y2/CNGC cells, membrane potential fluorescence, agonist mode; at 3.6 µM; stronger effect = higher value

Neuropeptide Y receptor type 2 (Homo sapiens), sequence (P49146 whole entry, looked up): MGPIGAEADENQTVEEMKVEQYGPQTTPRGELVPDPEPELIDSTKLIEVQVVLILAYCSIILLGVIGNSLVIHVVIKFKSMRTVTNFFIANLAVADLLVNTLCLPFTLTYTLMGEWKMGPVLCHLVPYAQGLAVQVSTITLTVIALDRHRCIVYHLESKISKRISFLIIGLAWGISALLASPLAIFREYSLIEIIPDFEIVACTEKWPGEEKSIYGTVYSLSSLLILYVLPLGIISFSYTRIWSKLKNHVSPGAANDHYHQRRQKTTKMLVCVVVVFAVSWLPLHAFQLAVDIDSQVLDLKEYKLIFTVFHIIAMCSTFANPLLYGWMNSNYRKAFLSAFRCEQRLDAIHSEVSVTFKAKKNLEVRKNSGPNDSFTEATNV

SMILES | activation
CN(C)c1ccc(CNC2C3CC4CC(C3)CC2C4)cc1 (centres undefined) | -2.65%
O=C(NCc1ccccc1)c1ccc(S(=O)(=O)Nc2cccc(C(F)(F)F)c2)cc1 | 19.8% (active)
CN(Cc1ccccc1)C(=O)CCNC(=O)Cn1cnc2ccccc2c1=O | 18.3% (active)
O=C1NC(c2ccc(-c3ccccc3[N+](=O)[O-])o2)C(C(=O)c2ccc(Cl)cc2)C(O)(C(F)(F)F)N1 (centres undefined) | 32.6% (active)
N/C(=N\S(=O)(=O)c1cc(C(F)(F)F)cc(C(F)(F)F)c1)c1cccs1 | 23.1% (active)
CC(=O)c1ccc2c(c1)OCCOCCOc1ccc(C(C)=O)cc1OCCOCCO2 | 26.6% (active)
CC(Nc1ccccc1)c1cccnc1 (centres undefined) | 17.8% (active)
COc1ccc2nc(NC(=O)NC3CCCCC3)sc2c1 | 53.9% (active)
Cc1ccc(CCNC(=O)C2CCN(S(=O)(=O)N3CCCC3)CC2)cc1 | -8.83%
COc1cc(NC(=O)c2ccccc2NS(=O)(=O)c2ccc(Cl)s2)cc(OC)c1 | -3.82%
O=C(Nc1sc2c(c1-c1nc3ccccc3[nH]1)CCCC2)C1CC1 | 24.5% (active)

Test system: not listed separately
Experiment: KLF5 expression inhibitors, confirmation, DLD-1 cells, luminescence (AID 1834);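 also: 0% = DMSO wells and 100% = LY294002 at 200 µM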
Conditions: DLD-1 KLF5 promoter firefly luciferase reporter, at 4 µM, stronger effect = higher value

SMILES | inhibition
COc1ccc(Nc2cc(C)nc(-n3nc(C)cc3C)n2)cc1 | 78.8% (active)
CCNC(=O)CCc1nc(-c2ccc(C(C)(C)C)cc2)no1 | 56%
CN(c1ccc2nc3ccccc3c(=O)n2n1)C1CCCCC1 | 72.9% (active)
CN(CCO)c1ccc(/C=N/Nc2nncc3ccccc23)cc1 | 91.2% (active)
Cc1ccc(/C=N/NC(=O)COc2ccccc2-c2ccccc2)cc1 | 85.4% (active)
CSc1nc(N(C)NC(=O)c2cccc(C)c2)c2ccccc2n1 | 88.7% (active)
COc1cccc(/C=N/Nc2ncc(C(F)(F)F)cc2Cl)c1O | 99.8% (active)
CC(=O)c1ccc(Oc2cc(C)nc(-n3nc(C)cc3C)n2)cc1 | 63.5% (active)
CCOc1cc(C(=O)N2CCc3cc(OC)c(OC)cc3C2)ccc1OC(F)F | 85.3% (active)
CCn1c(SCC(=O)Nc2nccs2)nnc1-c1ccncc1 | 3.83%
COc1ccccc1C1C2=C(COC2=O)Nc2cc3c(cc21)OCO3 (centres undefined) | 88.1% (active)
CCOc1ccccc1NC(=O)Cn1nnc(C(=O)NCc2cccs2)c1N | 83.1% (active)
Cn1nccc1C(=O)NC1CCCc2c1cnn2-c1ccc(F)cc1F (centres undefined) | 24.7%
C[C@@H]1C[C@@H]2O[C@H]2/C=C\C=C\C(=O)Cc2c(Cl)c(O)cc(O)c2C(=O)O1 | 67.1% (active)
COc1ccc(C(=O)Nc2ccccc2C(=O)N/N=C/c2ccc(O)c(OC)c2)cc1 | 111% (active)
CCOC(=O)c1sc(NC(=O)c2sc(C)nc2C)nc1C | 69.3% (active)
CCOC(=O)CSC1=C(C#N)C(c2sccc2C)CC(=O)N1 (centres undefined) | 63.3% (active)
Cc1ccc2[nH]c(=O)c(CN(CCCN(C)C)C(=O)Nc3cccc(Cl)c3)cc2c1 | -15.6%
COc1ccccc1N1CCN(C(=O)c2cc(=O)c3cc(C)cc(C)c3o2)CC1 | 87.3% (active)
O=c1cc(-c2ccccc2)[nH]c2cc(F)ccc12 | 77.9% (active)
